Screening results as filed in PubChem.
The full list was thinned out, with hits kept by preference.
HttQ103 aggreg: mutant huntingtin aggregation inhibition. PC12 HttQ103-GFP aggregates, Acumen cytometry, 40 h. Potency, µM (titrated, usually from 46.1 µM), actives largely listed as inhibitors. hit rate 1.1% among 220,000; also: nearly all actives have a fitted effect of over 60% in size
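Huntingtin Q103 exon 1–GFP aggregates in induced PC12 cells (100 nM tebufenozide) were quantified by cytometry from lysates, with compounds dosed in titration.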
PNC inhibitor: perinucleolar compartment assembly inhibition | activity change (PNC), negative = inhibition, % at 10 µM | PC3M PTB-GFP, PNC prevalence imaging, 16 h; active compounds read low | hit rate 3.1% among 140,000;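 active = readout at or below -70, meaning at least 70% loss of cells showing the perinucleolar compartment, a nuclear body marking cancer cells; inconclusive = readout between -30 and a set limit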
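Read-out is percentage of cells bearing a perinucleolar compartment, from automated 20x imaging of fixed, Hoechst-stained PC3M PTB-GFP cells. Cells were seeded 4 h, then exposed 16 h to compound (23 nl of library stock) in duplicate plates.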
HTT cytoprotect: Huntington cell model cytoprotection by ATP luminescence; PC12 HTT-Q103 induced, cytoprotection, ATP luminescence, 40 h; Potency, µM (series often up to 56.4 µM), most hits filed as activators; hit rate 0.14% among 230,000; also: nearly all actives have a fitted effect of over 45% in size
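Readout: ATPlite luminescence (ATP level). Model: stable PC12, inducible Htt exon1 Q103-GFP. Inducer: tebufenozide, 100 nM final. Compounds: dose series. No G418 in medium.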
Hits are given with their value; – = inactive; ? = inconclusive; · = no result shown; ! = not confirmed by another sample; [ ] = another dose, or the depositor's remark. Unless noted, calls follow the shape of the dose curve; as a rule, active = well fitted curve in the direction sought with a large enough effect; inconclusive = small, poorly fitted or top-dose-only effect, or another doubt; inactive = no such curve, though single readings can be large; an effect the other way counts as inactive or inconclusive.

SMILES | HttQ103 aggreg | PNC inhibitor | HTT cytoprotect
COc1ccc(OC)c(/C=C/C(=O)Nc2cccc(S(=O)(=O)N3CCCC3)c2)c1 | – | · | –[10 µM]
O=C(NC(=S)Nc1ccc(CN2CCOCC2)cc1)c1cccc([N+](=O)[O-])c1 | – | -100 | –[10 µM]
CC1(C)C(c2ccccc2)=NC(c2ccc(Br)cc2)N1O (centres undefined) | –[9.22 µM] | · | –[10 µM]
O=C(c1ccco1)N1c2ccccc2Sc2ccccc21 | – | – | –[10 µM]
COC(=O)CSc1nc(C)cc(C(F)(F)F)c1C#N | – | – | –
CCCCN(CC)Cc1ccc(CNC(=O)Nc2ccc(OC)cc2OC)o1 | – | – | –
O=S(=O)(c1cccc(C(F)(F)F)c1)N1CCN(C(=S)NCc2ccco2)CC1 | ? | -108.7 | ?
CCCCCCCCCCCCCCCCCCc1ccc(C(=O)/C=C\C(=O)O)cc1 | · | · | –
Cc1onc(-c2ccccc2Cl)c1C(=O)Nc1nnc(-c2cccc([N+](=O)[O-])c2)s1 | ? | -108 | –[10 µM]
O=C(CSc1nnc(-c2ccncc2)o1)N1CCCCCC1 | –[9.22 µM] | · | –[10 µM]
O=c1c(-c2ccccc2)nc2cnc(N3CCNCC3)nc2n1Cc1cccs1 | · | · | –
O=C(N/N=C/c1ccccc1OC(=O)c1ccc2c(c1)OCO2)c1ccccc1 | 5µM | – | –[10 µM]
Cc1nc([N+](=O)[O-])c(C(=O)OCc2ccccc2Br)n1C | – | · | –
COCCCN1C(=O)c2[nH]nc(-c3cc(C)cc(C)c3O)c2C1c1ccc(O)c(OC)c1 (centres undefined) | – | – | –[0.074 µM]
COc1ccc2c(c1OC)CN1CCc3cc4c(cc3[C@@H]1[C@@H]2O)OCO4 | – | – | ·
CCOc1ccc(-n2nc(C(=O)NCCOC)c3ccccc3c2=O)cc1 | – | – | –
CCOc1ccc(C2=Nn3c(nnc3-c3ccccc3OC)SC2)cc1 | ? | -86 | –
Cc1cc(C)n(-c2nc3ccccc3nc2N2CCC(C)CC2)n1 | – | – | –
CCCCNC(=O)CN1CCC2(O)CCCCC2C1c1ccccc1OC (centres undefined) | – | – | –
O=C(NCc1ccco1)c1cccc(S(=O)(=O)N2CCCCC2)c1 | – | -100.0 | –[10 µM]
Cc1cc(C)c2cccc(N)c2n1 | –[9.22 µM] | · | –[10 µM]
O=C(NCc1cccnc1)C1CC(=O)N(C2CCCCC2)C1 (centres undefined) | – | – | ?
Cc1ccc(NC(NC(=O)c2cccnc2)C(Cl)(Cl)Cl)cc1 (centres undefined) | – | – | –[1.9 µM]
Cn1c(-c2ccccc2)nc2cnccc21 | –[9.22 µM] | · | –[10 µM]
COCCn1c(SCC(=O)Nc2ccccc2C)nc2c(oc3ccccc32)c1=O | – | – | –[10 µM]
SMILES | HttQ103 aggreg | PNC inhibitor | HTT cytoprotect
CCCc1cc(=O)[nH]c(SCC(=O)Nc2ccc3c(c2)CCC3)n1 | –[9.22 µM] | · | –[10 µM]
COc1ccc(/C=C/C2=CC(C)(C)NC(=S)N2)cc1 | – | · | –
O=C1CNCCCN2CCN(CCCNCC(=O)Nc3ccc(cc3)S(=O)(=O)c3ccc(cc3)NC(=O)CNCCCN3CCN(CCCNCC(=O)Nc4ccc(cc4)S(=O)(=O)c4ccc(cc4)N1)CC3)CC2 | · | · | –[10 µM]
OCC1OC(c2ccc3c(c2)OCO3)C=CC1Oc1cc(Cl)cc(Cl)c1 (centres undefined) | · | · | –[10 µM]
O=C(CN1CCC(c2nc3ccccc3s2)CC1)NCc1ccccc1 | – | ? | –[10 µM]
CCCCCSc1nnc(-c2ccccc2NC(C)=O)c(=O)[nH]1 | – | · | 2.8µM
CNC(=O)[C@@]1(C)C=C[C@@H](Cc2ccccc2)N1C(=O)OC | – | -95.8 | –
CC(C)(C)S(=O)(=O)c1cnc2c(-c3ccsc3)cnn2c1N | – | · | –[10 µM]
O=CN1CCN(C2CC(=O)N(c3ccc(Br)cc3)C2=O)CC1 (centres undefined) | – | -86 | –[10 µM]
C/C=C\c1ccc(OC)cc1 | – | · | ?
Fc1cccc(F)c1/C=N/N1CCOCC1 | – | · | –
Cc1cccc(C)c1OCC(=O)Nc1ccc(NC(=O)c2ccco2)cc1 | –[9.22 µM] | · | –[10 µM]
COc1cc(/C=N/NC(=O)c2cccc(S(=O)(=O)N3CCOCC3)c2)cc(OC)c1O | – | · | –[10 µM]
C/C(Cn1nnc([N+](=O)[O-])n1)=N\NC(=O)c1ccc(C)cc1 | – | -109 | ·
CCCCCCC#CC1C=CC(OC(=O)OCC)C(COC(=O)OCC)O1 (centres undefined) | · | · | 2µM
Cc1cccc(NC(=O)Nc2ccncc2)c1 | – | · | ·
CC(C)Sc1nc(N2CCOCC2)c2c(c1C#N)CC(C)(C)N(C)C2 | – | – | –
Cc1ccc(Nc2c(-c3ccccn3)nc3cccc(C)n23)cc1 | 7.94µM | · | –
CSCSC1=C(C#N)C(c2ccccc2Cl)C(C(C)=O)=C(C)N1 (centres undefined) | – | ? | –
CCN(CC)c1ccc(/C=C/c2cc(-c3ccccc3)c3ccccc3n2)cc1 | –[9.22 µM] | · | –[10 µM]
Cc1cccc2nc(-c3ccco3)c(Nc3ccccc3)n12 | – | · | –
COc1cccc(NC(=O)Cn2c(=O)n(CCCC(=O)NCc3ccco3)c(=O)c3ccccc32)c1 | – | – | –
O=C(CN1N=C(c2ccccc2)CCC1=O)NCCN1CCc2ccccc2C1 | ? | ? | –[10 µM]
O=C(O)CCCCCN1C(=O)/C(=C/c2ccncc2)SC1=S | –[9.22 µM] | ? | –[10 µM]
Cc1nc(SCc2ccc(C(=O)O)cc2)c2c(C)c(C)sc2n1 | –[9.22 µM] | · | –[10 µM]
SMILES | HttQ103 aggreg | PNC inhibitor | HTT cytoprotect
O=C(Nc1ccc(Cl)cc1F)c1ccccc1Br | – | -81 | –[10 µM]
Cc1cccc(C)c1NC(=S)NCCSc1ccc(Cl)cc1 | 11µM | · | –
O=C(N/N=C/c1c[nH]c2ccccc12)c1cc(-c2ccc(-c3ccccc3)cc2)n[nH]1 | ? | – | –
Cc1cc(C(=O)Nc2nc3c(s2)CCCC3)no1 | – | -107 | –[10 µM]
CCOc1cc2[nH]c(=O)n(Cc3ccc(C(=O)NCCCN4CCC(C)CC4)cc3)c(=O)c2cc1OCC | ? | · | –
O=C(Nc1nnc(-c2cccc(F)c2)s1)Nc1ccccc1F | –[9.22 µM] | · | –[10 µM]
C1CCC(C(CC2CCCCN2)C2CCCCC2)CC1 (centres undefined) | 25µM! | – | –
NC(=O)c1cc2ccccc2oc1=NCc1ccccc1 | – | – | –
O=C(Nc1c2c(nc3ccccc13)CCCC2)c1ccccc1F | ? | -119 | –[10 µM]
C=CCSc1nnc2c(n1)OC=Nc1ccc(Br)cc1-2 | – | – | ?
CCOC(=O)c1sc(NC(=S)NC(=O)c2ccccc2)nc1C | – | · | ·
O=C(NNC1=NCCC1)c1cccc(S(=O)(=O)N2CCCC2)c1 | – | -107.3 | ·
Cc1nc2c(c(C)c1C#N)C(=O)c1ccccc1-2 | – | -96 | –[10 µM]
CCOc1ccc(-n2nnc3c(=O)n(CC(=O)Nc4cc(C)on4)cnc32)cc1 | –[9.22 µM] | · | –[10 µM]
COc1ccc(Oc2ncc3nc(C)c(=O)n(CCC#N)c3n2)cc1 | · | · | –
O=Nc1ccc(NOC(=O)c2ccc(Br)cc2)cc1 | – | – | –
c1ccc2c(c1)OCC(c1csc3ncnc(N4CCCC4)c13)O2 (centres undefined) | 18µM | – | –
C/C(=N\NC(=O)c1ccoc1C)c1ccccc1 | –[9.22 µM] | · | –[10 µM]
O=C(Nc1cccs1)Nc1ccccc1Cl | –[9.22 µM] | -82.3 | –
CC(=O)/C(=N/Nc1ccc([N+](=O)[O-])cc1)N1CCCc2ccccc21 | –[9.22 µM] | · | –[10 µM]
